VP16 counter = counter-screen for ROR gamma inhibitors: Gal4-VP16 reporter | Drosophila S2 Gal4-VP16 UAS-luciferase, luminescence, 20 h | 310,000 tested, 3.5% active | Potency, µM (highest dose often 53.6 µM), for the others: top-dose activity, negative = inhibition, usual class: inhibitors;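 note: Gal4-VP16 expression switched on by copper sulfate through the metallothionein promoter; % is set by controls: 0 for no effect and ±100 for the full control effect; nearly all actives have a fitted effect of over 50% in size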
HepG2 viability = kills HepG2 cells in TGF-b inhibitor counter-screen | HepG2 CAGA-GFP viability, ATP luminescence, 18 h | Potency, µM (highest dose often 46.1 µM), for inactives: at the top dose activity change, negative = cytotoxicity, actives largely listed as cytotoxic | 410,000 tested, 0.76% active
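HepG2 CAGA-GFP cells (1000/well, DMEM with 1% FBS) received compound, then TGF-beta at 500 pg/mL final, and were incubated 18 hours at 37 degrees C. Viability was read by CellTiter-Glo luminescence. Media-only wells were set as complete cell-killing and DMSO as no toxicity.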
TGFb inhibitor = inhibitors of TGF-b signaling; HepG2 CAGA-GFP TGF-b/SMAD3 reporter, GFP fluorescence, 18 h; TGF-beta stimulated, 500 pg/mL final; Potency, µM (top dose mostly 46.1 µM), for inactives: at the top dose activity, negative = inhibition, hits mostly inhibitors; 410,000 tested, 1.2% active; note: % is set by controls: 0 for no effect and ±100 for the full control effect; nearly all actives have a fitted effect of over 65% in size
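TGF-beta reporter screen: HEPG2 CAGA-GFP, 1% FBS, 500 pg/mL TGF-beta final, 18 h; per-cell GFP summed per well; curves fitted and categorized by class.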
ATXN2 expr inh = ATXN2 expression inhibition | HEK-293 ATXN2-luciferase reporter, luminescence, 24 h | Potency, µM (top dose mostly 57 µM), without a hit: top-dose activity change, negative = inhibition, most hits filed as inhibitors | 360,000 tested, 0.72% active | AID 1745845; note: % is set by controls: 0 for no effect and ±100 for the full control effect; nearly all actives have a fitted effect of over 55% in size
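qHTS (up to 57 uM final) was run with 24 h compound exposure of reporter cells at 37 °C. Each well was multiplexed: SteadyGlo luminescence measured ATXN2-luciferase expression after a fluorogenic Gly-Phe-AFC viability readout (25 uM final).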
RORg inh = ROR gamma (mouse) transcription inhibition; P51450; Drosophila S2 Gal4-RORgamma UAS-luciferase reporter, 20 h; Potency, µM (doses to about 53.6 µM), for the others: at the highest dose activity change, negative = inhibition, usual class: inhibitors; 310,000 tested, 5.4% active; AID 2551; note: % is set by controls: 0 for no effect and ±100 for the full control effect; nearly all actives have a fitted effect of over 60% in size
Target sequence (P51450 whole entry, looked up, the tested form may be a part): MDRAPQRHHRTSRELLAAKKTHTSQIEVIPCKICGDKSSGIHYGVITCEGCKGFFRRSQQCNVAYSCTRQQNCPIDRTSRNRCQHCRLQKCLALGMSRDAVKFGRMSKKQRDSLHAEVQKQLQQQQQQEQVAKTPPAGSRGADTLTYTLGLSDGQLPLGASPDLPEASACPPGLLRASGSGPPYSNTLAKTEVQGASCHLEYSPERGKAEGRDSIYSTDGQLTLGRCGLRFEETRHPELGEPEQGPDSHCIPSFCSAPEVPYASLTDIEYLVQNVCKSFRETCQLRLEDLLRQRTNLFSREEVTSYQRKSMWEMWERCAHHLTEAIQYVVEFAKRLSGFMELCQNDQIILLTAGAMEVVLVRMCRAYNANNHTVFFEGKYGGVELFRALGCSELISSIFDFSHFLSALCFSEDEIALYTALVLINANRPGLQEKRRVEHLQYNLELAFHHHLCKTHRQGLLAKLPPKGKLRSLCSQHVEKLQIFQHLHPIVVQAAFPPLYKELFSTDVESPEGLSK
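ROR gamma transcriptional activity was tracked as Gal4-UAS luciferase output in stably transfected Drosophila Schneider cells, with compound added 1 hr before 700 uM copper sulfate induction and a 20 hr ambient-temperature incubation.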
S2 tox = viability counter-screen for ATXN expression inhibitors; 400,000 tested, 0.49% active; AID 651635; Potency, µM (top dose mostly 56.7 µM), actives largely listed as cytotoxic; S2 cells (HEK-293 line with an ATXN2-luciferase reporter) viability, CellTiter-Fluor protease fluorescence, 24 h; note: nearly all actives have a fitted effect of over 40% in size
* marks the source's active call; other numbers are inactive results; i = inactive; ? = inconclusive; · = no result given; [ ] = another dose, or the depositor's remark. This is a sample that favours compounds with a hit; in the whole collection about 6.3% have one here. Calls come from the whole dose curve; as a rule, active = well fitted curve in the direction sought with a large enough effect; inconclusive = small, poorly fitted or top-dose-only effect, or another doubt; inactive = no such curve, though single readings can be large; an effect the other way counts as inactive or inconclusive. Potency is the fitted concentration of half-maximal effect.

SMILES	VP16 counter	HepG2 viability	TGFb inhibitor	ATXN2 expr inh	RORg inh	S2 tox
Cc1cnc(CNc2ncncc2-c2ccccc2C(F)(F)F)cn1	-5%	·	·	·	2%	·
CCOC(=O)C(C(=O)OCC)C(Nc1cccc(Br)c1)c1ccccc1 (centres undefined)	?	-57%	0%	0%	11µM*	?
CCOC(=O)c1c(NC(=O)/C=C/c2ccc(OCC)cc2)sc2c1CCCC2	·	5%	21%	1%	·	i
COc1cccc(C2C3=C(N=c4s/c(=C\c5ccc(O)cc5)c(=O)n42)c2ccccc2CC3)c1OC (centres undefined)	-9%	1%	24%	6%	-18%	i
O=C(Nc1ccc(F)cc1)C1CCN(c2nc3ccccc3nc2C(F)(F)F)CC1	·	-24%	-16%	3%	·	i
O=C1c2ccccc2C(=O)N1c1nccs1	·	-1%	14%	2%	·	i
Cc1ccc2c(CN(C)Cc3ccc(OC(F)F)cc3)cc(=O)oc2c1C	?	13µM*	-29%	-27%	?	i
CN(C)CCCn1c2c(c(SCC(=O)Nc3cccc4ccccc34)nc1=O)CCCC2	·	-41%	-3%	-14%	·	i
NC(c1ccccc1)c1csc(NC(=O)Nc2ccc(OC(F)(F)F)cc2)n1 (centres undefined)	·	-112%	?	-15%	·	·
Cc1cc2c(cc1C)N[C@]1(C[C@H]3CCCC(=O)N4CC[C@@H](C1)[C@@H]34)C(=Nc1ccccc1C)N2	·	11%	1%	·	·	·
O=[N+]([O-])c1ccc(/C=N/NC2=NS(=O)(=O)c3ccccc32)cc1	9%	0%	-7%	11%	-11%	i
CCc1ccc(S(=O)(=O)c2cn(C)c3cc(F)c(F)cc3c2=O)cc1	·	-13%	7%	0%	·	i
CC1=C(C(=O)N(C(C)C)C(C)C)CC(CC(=O)NC2CCCC2)C(=O)N1CCC1=CCCCC1 (centres undefined)	·	-8%	?	3%	·	?
N#CC1=C2N=C(N)c3ccccc3N2C2=C(C(=O)CCC2)C1c1ccccc1F (centres undefined)	1%	1%	-17%	·	8%	i
COc1ccc([N+](=O)[O-])c(S(=O)(=O)c2ccc(Cl)cc2)n1	?	0.63µM*	1.8µM*	?	?	·
COc1cccc(C(=O)Nc2ccc(NC(=O)C(C)(C)C)cn2)c1	8.9µM*	-6%	7%	?	7.1µM*	i
Cc1cccc(OCCCC(=O)Nc2ccc(S(=O)(=O)Nc3nccs3)cc2)c1C	6%	-2%	1%	-7%	?	i
Cc1cccc(NS(=O)(=O)c2cccc(C(=O)N3CCN(c4ccccn4)CC3)c2)c1	2%	0%	?	-15%	35%	i
CNC(=S)Nc1sc2c(c1C(=O)OC)CCC2	?	-8%	2%	2%	1.3µM*	i
CC(C)(C)NC(=S)N/N=C\c1ccc(-c2ccc([N+](=O)[O-])cc2)o1	?	18%	6%	2%	?	·
CSc1ccc(C(=O)N2CCc3c(cnc(C)c3CNC(=O)c3cncs3)C2)cc1	·	·	·	·	·	i
CC(C)n1c(/C=C/c2ccccc2)nc2ccccc21	16µM*	4%	-4%	76%	13µM*	i
CN(C)c1ccc(/C=C/c2nc3ccccc3o2)cc1	·	-24%	2%	·	·	·
CCc1cc(C(=O)Nc2ncccc2O)sc1C	10µM*	-40%	-3%	?	7.9µM*	i
COC(=O)c1c[nH]c(=S)n1Cc1ccccc1	·	4%	0%	-3%	·	i
SMILES	VP16 counter	HepG2 viability	TGFb inhibitor	ATXN2 expr inh	RORg inh	S2 tox
C[C@@H]1COC(=O)[C@H](NC(=O)OCC2c3ccccc3-c3ccccc32)C/C=C\C[C@@H](CC(=O)N[C@@H](CO)Cc2ccccc2)C(=O)N1	·	6%	-23%	6%	·	?
O=C(N/N=C/c1ccc2c(c1)OCO2)c1ccc(NC(=O)c2ccc(F)cc2)cc1	0%	-1%	-7%	0%	10µM*	i
NC(=O)c1csc(-c2ccc(CO)o2)n1	·	3%	-1%	11%	·	i
c1ccc(-c2nc(-c3cccs3)[nH]c2-c2ccccc2)cc1	-8%	-9%	?	-10%	10µM*	?
Cc1ccc(-c2cc(Cc3cccs3)c(=O)[nH]n2)cc1	-7%	-65%	-10%	7%	-11%	i
CCOC(=O)c1sc2nc(C)n(CC(=O)Nc3cccc(Cl)c3)c(=O)c2c1C	·	1%	7%	1%	·	i
Cc1occc1C(=O)Nc1cccc(-c2nc(CNC(=O)c3ccc(N4CCCCC4)cc3)c(C)o2)c1	·	·	·	·	·	i
O=C(NCc1ccccc1)c1cccnc1Sc1ccccc1	8%	1%	-2%	14%	18%	i
Cn1nc(C(=O)Nc2c(-c3ccccc3)nc3sccn23)c2ccccc2c1=O	?	-3%	2%	46%	10µM*	i
O=C(N/N=C/CCc1ccccc1)c1ccc(CN2c3cccc4cccc(c34)S2(=O)=O)cc1	?	-14%	-18%	-24%	11µM*	i
Cc1nn(-c2ccccc2)c(Cl)c1C(=O)Nc1nnc(C2CCCCC2)s1	?	-22%	2%	3%	13µM*	?
Cc1nc(C)c(C(=O)Nc2ncc([N+](=O)[O-])s2)o1	?	-24%	-13%	?	7.9µM*	?
C/C(=N\NC(=O)C(O)(c1ccccc1)c1ccccc1)c1ccc(C)o1	-16%	-11%	3%	-16%	-25%	?
COc1cc(Cl)c(CN2CCOc3ccc(CN4CCCCC4CO)cc3C2)cc1OC (centres undefined)	·	·	·	·	·	i
CC(C)(C)c1ccc(CN(Cc2ccco2)Cc2nnnn2C2CCCC2)cc1	2.8µM*	13%	?	-17%	36%	i
Cn1c2c(c(=O)n(C)c1=O)C(C(F)(F)F)(C(F)(F)F)N=C(c1ccc(Cl)cc1)N2	3.2µM*	-24%	1.8µM*	?	6.3µM*	?
CC(C)COCC(O)CCC(=O)NNC(=S)Nc1ccccc1 (centres undefined)	1µM*	-26%	?	-8%	-35%[10 µM]	?
O=C(CCc1ccccc1)NNC(=O)c1ccccn1	?	-31%	-24%	?	10µM*	?
CSc1cccc(NC(=O)CN(C)S(=O)(=O)c2ccc3c(c2)CCCN3C(C)=O)c1	·	-23%	-1%	0%	·	?
C=CCn1c(-c2ccc(Cl)cc2)cnc1SC(C)C(N)=O (centres undefined)	?	-12%	-1%	-2%	7.9µM*	i
Cc1ccc2nc(NC(=O)c3ccc4ncsc4c3)sc2c1	?	-92%	-26%	31%	-39%	i
O=C(NCc1ccc2c(c1)OCO2)c1ccccc1Cl	·	-7%	22%	13%	·	i
COc1ccccc1N(C)C(=O)Cn1c(=O)oc2cc(S(=O)(=O)N3CCCC3)ccc21	·	-19%	-4%	-4%	·	i

Assay outcomes: PubChem BioAssay, National Center for Advancing Translational Sciences (NCATS)
